# Measurements taken from paper PMC7862700, “An all-to-all approach to the identification of sequence-specific readers for epigenetic DNA modifications on cytosine”.
# Tests used:
# Assay in all cases: DAPPL (digital affinity profiling via proximity ligation, sequencing); 10 mM Tris-HCl pH 7.5, 50 mM NaCl, 1 mM DTT, 4% glycerol, room temperature, 30 min; GST-TFs on glutathione beads, 16-mer random dsDNA library, 0.1% formaldehyde crosslink after washing; high values mean tight binding
# [1] = target: T1, FEV (Homo sapiens, UniProt Q99581 1-238); conditions: protein: recombinant; tags: N-terminal GST; dsDNA, one strand shown
# T1 sequence: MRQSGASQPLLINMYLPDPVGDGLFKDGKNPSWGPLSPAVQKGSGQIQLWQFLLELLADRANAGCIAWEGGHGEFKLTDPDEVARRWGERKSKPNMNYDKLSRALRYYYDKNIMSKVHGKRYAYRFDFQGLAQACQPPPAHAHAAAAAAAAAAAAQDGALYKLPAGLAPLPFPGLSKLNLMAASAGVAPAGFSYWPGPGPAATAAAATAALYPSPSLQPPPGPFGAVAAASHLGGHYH
# Procedure, shortened: (§1)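 The binding signal reported is, for every hexamer, its read frequency for a factor over its read frequency for the tag-only sample. Reads came from pools of yeast-expressed, GST-fused human transcription factors on glutathione beads, barcoded with DNA and mixed with that sample, which were incubated with 200 nmole of a random double-stranded 16-mer DNA library in Tris/NaCl/DTT/glycerol buffer at room temperature for 30 min. After washing, the pools were crosslinked with 0.1% formaldehyde, proximity-ligated with BsaI/T4 ligase for 1 h at 37 °C, PCR-amplified and sequenced on an Illumina NextSeq500.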
# [2] = target: ETV5 (Homo sapiens, UniProt P41161 1-510); conditions: protein: recombinant; tags: N-terminal GST; dsDNA, one strand shown
# Procedure, shortened: as §1
# [3] = target: HSF1 (Homo sapiens, UniProt Q00613 1-529); conditions: protein: recombinant; tags: N-terminal GST; chain copies: 3; dsDNA, one strand shown
# Procedure, shortened: as §1
# [4] = target: T2, SPIC (Homo sapiens, UniProt Q8N5J4 1-248); conditions: protein: recombinant; tags: N-terminal GST; dsDNA, one strand shown
# T2 sequence: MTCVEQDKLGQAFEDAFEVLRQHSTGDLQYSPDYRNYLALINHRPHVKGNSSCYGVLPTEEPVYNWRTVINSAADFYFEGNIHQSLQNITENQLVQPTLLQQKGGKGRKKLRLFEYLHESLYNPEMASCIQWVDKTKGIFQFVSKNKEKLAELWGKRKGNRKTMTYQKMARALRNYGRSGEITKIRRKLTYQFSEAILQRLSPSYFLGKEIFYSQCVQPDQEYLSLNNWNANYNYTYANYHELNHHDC
# Procedure, shortened: as §1
# [5] = target: ELF4 (Homo sapiens, UniProt Q99607 1-663); conditions: protein: recombinant; tags: N-terminal GST; dsDNA, one strand shown
# Procedure, shortened: as §1
# [6] = target: T3, ELK4 (Homo sapiens, UniProt P28324-2 1-405); conditions: protein: recombinant; tags: N-terminal GST; dsDNA, one strand shown
# T3 sequence: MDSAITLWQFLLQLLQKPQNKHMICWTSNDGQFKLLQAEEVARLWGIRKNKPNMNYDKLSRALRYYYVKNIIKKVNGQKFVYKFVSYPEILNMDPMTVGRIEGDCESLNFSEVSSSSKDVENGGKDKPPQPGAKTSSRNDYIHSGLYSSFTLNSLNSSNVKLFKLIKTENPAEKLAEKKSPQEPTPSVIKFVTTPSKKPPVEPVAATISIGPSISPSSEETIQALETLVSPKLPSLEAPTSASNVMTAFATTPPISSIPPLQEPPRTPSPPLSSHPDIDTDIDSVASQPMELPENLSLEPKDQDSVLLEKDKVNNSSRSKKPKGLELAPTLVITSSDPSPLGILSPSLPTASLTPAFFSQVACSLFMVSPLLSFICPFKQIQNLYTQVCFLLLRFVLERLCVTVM
# Procedure, shortened: as §1
# [7] = target: T4, ETV2 (Homo sapiens, UniProt O00321 1-342); conditions: protein: recombinant; tags: N-terminal GST; dsDNA, one strand shown
# T4 sequence: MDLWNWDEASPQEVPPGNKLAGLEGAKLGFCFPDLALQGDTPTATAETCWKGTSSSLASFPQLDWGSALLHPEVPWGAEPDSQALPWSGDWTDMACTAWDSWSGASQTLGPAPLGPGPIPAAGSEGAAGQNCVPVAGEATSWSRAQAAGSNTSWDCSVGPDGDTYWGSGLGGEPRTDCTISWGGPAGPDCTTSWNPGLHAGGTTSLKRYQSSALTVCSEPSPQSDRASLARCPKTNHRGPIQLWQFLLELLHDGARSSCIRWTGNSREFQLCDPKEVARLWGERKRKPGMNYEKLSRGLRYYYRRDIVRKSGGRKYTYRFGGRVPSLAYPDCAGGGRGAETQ
# Procedure, shortened: as §1
# [8] = target: T5, ELF3 (Homo sapiens, UniProt P78545 1-371); conditions: protein: recombinant; tags: N-terminal GST; dsDNA, one strand shown
# T5 sequence: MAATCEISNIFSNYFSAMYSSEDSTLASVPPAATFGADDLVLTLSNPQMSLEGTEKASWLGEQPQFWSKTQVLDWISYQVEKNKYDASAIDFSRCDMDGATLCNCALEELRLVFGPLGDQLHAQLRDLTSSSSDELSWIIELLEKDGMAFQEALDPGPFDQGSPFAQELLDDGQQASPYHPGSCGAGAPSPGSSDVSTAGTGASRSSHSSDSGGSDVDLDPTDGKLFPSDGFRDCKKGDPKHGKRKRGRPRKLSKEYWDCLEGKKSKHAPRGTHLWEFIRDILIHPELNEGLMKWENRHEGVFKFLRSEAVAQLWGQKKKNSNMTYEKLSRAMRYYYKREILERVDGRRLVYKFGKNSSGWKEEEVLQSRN
# Procedure, shortened: as §1
# [9] = target: CRX (Homo sapiens, UniProt O43186 1-299); conditions: protein: recombinant; tags: N-terminal GST; dsDNA, one strand shown
# Procedure, shortened: as §1
# [10] = target: ETV1 (Homo sapiens, UniProt P50549 1-477); conditions: protein: recombinant; tags: N-terminal GST; dsDNA, one strand shown
# Procedure, shortened: as §1
# [11] = target: T6, ERF (Homo sapiens, UniProt P50548 1-548); conditions: protein: recombinant; tags: N-terminal GST; dsDNA, one strand shown
# T6 sequence: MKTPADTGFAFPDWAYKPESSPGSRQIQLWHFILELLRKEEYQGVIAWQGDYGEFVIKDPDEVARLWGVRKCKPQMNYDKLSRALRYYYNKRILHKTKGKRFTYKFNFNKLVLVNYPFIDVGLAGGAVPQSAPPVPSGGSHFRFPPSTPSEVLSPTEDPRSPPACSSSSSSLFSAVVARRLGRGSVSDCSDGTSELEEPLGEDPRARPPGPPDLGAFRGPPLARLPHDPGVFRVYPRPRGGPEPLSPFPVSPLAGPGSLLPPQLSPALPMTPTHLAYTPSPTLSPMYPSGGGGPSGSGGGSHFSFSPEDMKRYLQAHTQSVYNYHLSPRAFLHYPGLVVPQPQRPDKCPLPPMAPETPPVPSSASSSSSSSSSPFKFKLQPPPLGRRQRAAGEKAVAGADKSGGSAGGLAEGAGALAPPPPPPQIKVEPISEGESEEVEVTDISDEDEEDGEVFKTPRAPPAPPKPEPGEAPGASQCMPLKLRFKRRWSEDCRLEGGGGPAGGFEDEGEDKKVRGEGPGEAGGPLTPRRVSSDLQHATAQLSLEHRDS
# Procedure, shortened: as §1
# [12] = target: T7, ETV3L (Homo sapiens, UniProt Q6ZN32 1-361); conditions: protein: recombinant; tags: N-terminal GST; dsDNA, one strand shown
# T7 sequence: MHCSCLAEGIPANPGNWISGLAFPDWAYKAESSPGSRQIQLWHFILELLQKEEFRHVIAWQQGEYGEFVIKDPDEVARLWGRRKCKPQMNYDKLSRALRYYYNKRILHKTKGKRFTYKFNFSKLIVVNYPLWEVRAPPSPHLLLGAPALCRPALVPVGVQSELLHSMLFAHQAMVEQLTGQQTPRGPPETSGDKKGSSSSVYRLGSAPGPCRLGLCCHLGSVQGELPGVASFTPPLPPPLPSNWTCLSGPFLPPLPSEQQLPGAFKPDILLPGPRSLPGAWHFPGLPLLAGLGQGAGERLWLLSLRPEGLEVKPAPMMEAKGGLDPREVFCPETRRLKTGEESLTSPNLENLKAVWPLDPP
# Procedure, shortened: as §1
# [13] = target: T8, ETS2 (Homo sapiens, UniProt P15036 1-469); conditions: protein: recombinant; tags: N-terminal GST; dsDNA, one strand shown
# T8 sequence: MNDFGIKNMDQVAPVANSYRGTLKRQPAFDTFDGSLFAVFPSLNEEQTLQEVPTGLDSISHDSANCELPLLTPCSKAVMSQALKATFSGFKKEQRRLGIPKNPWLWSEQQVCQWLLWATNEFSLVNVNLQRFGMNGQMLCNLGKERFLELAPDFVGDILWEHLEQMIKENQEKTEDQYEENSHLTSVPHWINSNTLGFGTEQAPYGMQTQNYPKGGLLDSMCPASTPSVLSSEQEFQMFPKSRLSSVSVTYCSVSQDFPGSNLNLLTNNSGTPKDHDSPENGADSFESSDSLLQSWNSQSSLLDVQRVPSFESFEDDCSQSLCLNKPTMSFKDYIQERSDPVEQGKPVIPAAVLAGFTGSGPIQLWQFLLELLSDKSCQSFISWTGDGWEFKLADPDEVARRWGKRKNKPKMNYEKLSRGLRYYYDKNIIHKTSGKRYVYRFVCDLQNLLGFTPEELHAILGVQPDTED
# Procedure, shortened: as §1
# [14] = target: T9, SPDEF (Homo sapiens, UniProt O95238 1-335); conditions: protein: recombinant; tags: N-terminal GST; dsDNA, one strand shown
# T9 sequence: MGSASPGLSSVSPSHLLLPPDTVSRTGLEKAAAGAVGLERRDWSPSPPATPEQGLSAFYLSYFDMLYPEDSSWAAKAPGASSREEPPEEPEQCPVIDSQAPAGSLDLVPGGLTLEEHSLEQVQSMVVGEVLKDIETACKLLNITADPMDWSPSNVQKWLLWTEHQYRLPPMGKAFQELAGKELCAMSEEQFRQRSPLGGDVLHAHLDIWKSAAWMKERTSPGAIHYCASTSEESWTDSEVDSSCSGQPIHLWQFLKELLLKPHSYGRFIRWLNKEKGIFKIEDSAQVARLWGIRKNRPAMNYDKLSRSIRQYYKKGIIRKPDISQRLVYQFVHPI
# Procedure, shortened: as §1
# [15] = target: T10, ETV7 (Homo sapiens, UniProt Q9Y603 1-341); conditions: protein: recombinant; tags: N-terminal GST; dsDNA, one strand shown
# T10 sequence: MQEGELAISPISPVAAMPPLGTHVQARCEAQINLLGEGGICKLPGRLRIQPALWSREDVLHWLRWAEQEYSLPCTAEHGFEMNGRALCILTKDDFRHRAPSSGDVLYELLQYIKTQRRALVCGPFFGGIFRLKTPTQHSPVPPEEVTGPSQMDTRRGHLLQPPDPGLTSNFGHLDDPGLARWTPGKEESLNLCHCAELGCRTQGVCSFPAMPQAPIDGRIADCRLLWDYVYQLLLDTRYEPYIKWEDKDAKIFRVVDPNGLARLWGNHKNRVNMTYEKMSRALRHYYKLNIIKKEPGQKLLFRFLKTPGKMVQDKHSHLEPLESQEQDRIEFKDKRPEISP
# Procedure, shortened: as §1
# [16] = target: T11, ELF5 (Homo sapiens, UniProt Q9UKW6-2 1-255); conditions: protein: recombinant; tags: N-terminal GST; dsDNA, one strand shown
# T11 sequence: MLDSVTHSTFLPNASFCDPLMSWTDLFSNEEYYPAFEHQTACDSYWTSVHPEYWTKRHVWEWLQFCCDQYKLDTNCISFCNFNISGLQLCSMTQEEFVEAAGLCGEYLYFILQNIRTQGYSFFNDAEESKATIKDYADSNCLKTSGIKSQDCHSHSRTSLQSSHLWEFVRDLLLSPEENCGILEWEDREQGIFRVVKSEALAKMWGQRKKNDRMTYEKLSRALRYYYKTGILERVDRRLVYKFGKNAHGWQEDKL
# Procedure, shortened: as §1
# [17] = target: T12, ETV3 (Homo sapiens, UniProt P41162-2 1-143); conditions: protein: recombinant; tags: N-terminal GST; dsDNA, one strand shown
# T12 sequence: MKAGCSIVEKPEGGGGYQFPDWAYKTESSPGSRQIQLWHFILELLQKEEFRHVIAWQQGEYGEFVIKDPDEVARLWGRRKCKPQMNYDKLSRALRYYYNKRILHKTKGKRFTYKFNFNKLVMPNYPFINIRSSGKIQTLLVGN
# Procedure, shortened: as §1
# [18] = target: ETV6 (Homo sapiens, UniProt P41212 1-452); conditions: protein: recombinant; tags: N-terminal GST; dsDNA, one strand shown
# Procedure, shortened: as §1
# ELF4, sequence (Q99607 whole entry): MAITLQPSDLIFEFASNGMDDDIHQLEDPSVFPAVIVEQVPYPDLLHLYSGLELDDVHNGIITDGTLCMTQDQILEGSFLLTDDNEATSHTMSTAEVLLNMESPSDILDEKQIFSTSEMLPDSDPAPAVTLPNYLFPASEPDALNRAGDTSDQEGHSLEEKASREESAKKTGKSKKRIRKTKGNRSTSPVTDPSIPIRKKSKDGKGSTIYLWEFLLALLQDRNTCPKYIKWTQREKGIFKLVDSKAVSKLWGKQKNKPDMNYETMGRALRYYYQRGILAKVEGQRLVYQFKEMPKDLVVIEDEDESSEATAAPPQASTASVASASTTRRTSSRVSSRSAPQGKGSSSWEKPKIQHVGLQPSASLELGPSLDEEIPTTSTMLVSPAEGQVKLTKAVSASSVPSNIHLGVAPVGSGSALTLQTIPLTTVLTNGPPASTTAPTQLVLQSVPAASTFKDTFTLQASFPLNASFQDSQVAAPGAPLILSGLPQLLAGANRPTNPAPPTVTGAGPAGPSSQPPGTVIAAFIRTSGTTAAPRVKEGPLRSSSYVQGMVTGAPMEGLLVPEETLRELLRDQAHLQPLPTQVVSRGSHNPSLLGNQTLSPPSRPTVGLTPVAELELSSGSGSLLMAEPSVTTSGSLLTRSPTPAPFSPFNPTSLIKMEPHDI
# ETV6, sequence (P41212 whole entry): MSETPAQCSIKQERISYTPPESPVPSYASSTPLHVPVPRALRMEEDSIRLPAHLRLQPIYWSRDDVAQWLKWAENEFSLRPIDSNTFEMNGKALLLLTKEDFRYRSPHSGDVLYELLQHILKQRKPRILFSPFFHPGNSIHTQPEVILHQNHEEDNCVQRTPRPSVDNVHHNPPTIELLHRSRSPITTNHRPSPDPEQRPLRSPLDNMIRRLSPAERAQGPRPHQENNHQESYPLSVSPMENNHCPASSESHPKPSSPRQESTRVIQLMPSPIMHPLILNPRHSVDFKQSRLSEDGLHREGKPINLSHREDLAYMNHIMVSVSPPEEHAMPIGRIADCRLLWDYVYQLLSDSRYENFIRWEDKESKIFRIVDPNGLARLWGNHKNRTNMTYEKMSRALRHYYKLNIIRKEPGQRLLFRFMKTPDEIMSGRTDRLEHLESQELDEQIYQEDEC
# HSF1, sequence (Q00613 whole entry): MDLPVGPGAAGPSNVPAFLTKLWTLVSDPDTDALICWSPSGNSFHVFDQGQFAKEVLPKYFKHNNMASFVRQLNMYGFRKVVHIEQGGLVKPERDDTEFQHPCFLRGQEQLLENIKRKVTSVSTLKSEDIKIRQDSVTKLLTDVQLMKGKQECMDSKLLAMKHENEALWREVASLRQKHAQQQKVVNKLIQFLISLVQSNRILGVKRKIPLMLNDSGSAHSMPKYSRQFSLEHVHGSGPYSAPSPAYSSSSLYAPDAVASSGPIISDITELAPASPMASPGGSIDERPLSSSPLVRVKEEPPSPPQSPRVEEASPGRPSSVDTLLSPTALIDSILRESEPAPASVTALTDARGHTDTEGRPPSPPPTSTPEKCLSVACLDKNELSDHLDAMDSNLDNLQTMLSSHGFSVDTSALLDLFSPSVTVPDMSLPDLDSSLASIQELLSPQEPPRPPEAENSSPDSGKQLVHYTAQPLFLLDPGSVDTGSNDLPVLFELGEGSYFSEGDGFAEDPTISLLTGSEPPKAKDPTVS
# CRX, sequence (O43186 whole entry): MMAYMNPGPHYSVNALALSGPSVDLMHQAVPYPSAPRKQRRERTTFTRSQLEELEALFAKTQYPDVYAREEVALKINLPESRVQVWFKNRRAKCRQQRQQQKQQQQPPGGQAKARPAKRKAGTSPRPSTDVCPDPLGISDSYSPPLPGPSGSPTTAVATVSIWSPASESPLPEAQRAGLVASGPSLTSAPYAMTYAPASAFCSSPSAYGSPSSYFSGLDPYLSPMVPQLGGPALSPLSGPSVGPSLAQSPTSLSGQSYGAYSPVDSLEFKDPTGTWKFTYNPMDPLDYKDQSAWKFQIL
# ETV1, sequence (P50549 whole entry): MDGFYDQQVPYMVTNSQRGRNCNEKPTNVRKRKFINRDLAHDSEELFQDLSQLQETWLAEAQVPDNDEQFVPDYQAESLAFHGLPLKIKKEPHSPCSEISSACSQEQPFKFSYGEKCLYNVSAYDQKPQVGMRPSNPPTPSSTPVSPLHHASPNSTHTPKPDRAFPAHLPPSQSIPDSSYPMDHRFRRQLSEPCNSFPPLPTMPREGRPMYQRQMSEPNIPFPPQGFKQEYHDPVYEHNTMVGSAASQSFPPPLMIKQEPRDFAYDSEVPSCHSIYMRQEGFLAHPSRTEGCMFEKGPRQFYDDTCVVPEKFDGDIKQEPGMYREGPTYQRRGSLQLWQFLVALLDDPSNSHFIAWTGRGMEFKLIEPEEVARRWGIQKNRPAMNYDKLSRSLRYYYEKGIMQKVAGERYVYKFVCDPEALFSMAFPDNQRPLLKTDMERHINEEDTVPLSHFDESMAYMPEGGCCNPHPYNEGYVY
# ETV5, sequence (P41161 whole entry): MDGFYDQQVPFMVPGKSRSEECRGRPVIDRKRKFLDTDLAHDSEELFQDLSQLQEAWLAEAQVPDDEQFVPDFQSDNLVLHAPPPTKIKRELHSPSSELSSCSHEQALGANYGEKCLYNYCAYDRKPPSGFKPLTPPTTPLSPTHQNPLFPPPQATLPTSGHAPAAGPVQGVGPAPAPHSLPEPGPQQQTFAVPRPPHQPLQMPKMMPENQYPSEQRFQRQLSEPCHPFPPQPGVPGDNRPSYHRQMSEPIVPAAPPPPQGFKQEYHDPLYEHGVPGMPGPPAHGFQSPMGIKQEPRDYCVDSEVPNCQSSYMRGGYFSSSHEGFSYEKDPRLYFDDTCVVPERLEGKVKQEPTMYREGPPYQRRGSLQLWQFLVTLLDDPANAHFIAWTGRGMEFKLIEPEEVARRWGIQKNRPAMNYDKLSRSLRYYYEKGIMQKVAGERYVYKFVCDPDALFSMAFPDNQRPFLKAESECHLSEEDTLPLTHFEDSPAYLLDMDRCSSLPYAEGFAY
sequence,measurement,setting,value
CCTATC,binding signal,[1],"1.16 fold enrichment (6-mer frequency, TF over GST control)"
same,binding signal,[2],"1.14 fold enrichment (6-mer frequency, TF over GST control)"
same,binding signal,[3],"1.06 fold enrichment (6-mer frequency, TF over GST control)"
same,binding signal,[4],"1.1 fold enrichment (6-mer frequency, TF over GST control)"
same,binding signal,[5],"1.16 fold enrichment (6-mer frequency, TF over GST control)"
same,binding signal,[6],"1.14 fold enrichment (6-mer frequency, TF over GST control)"
same,binding signal,[7],"1.08 fold enrichment (6-mer frequency, TF over GST control)"
same,binding signal,[8],"1.23 fold enrichment (6-mer frequency, TF over GST control)"
same,binding signal,[9],"1.15 fold enrichment (6-mer frequency, TF over GST control)"
same,binding signal,[10],"1.16 fold enrichment (6-mer frequency, TF over GST control)"
same,binding signal,[11],"1.17 fold enrichment (6-mer frequency, TF over GST control)"
same,binding signal,[12],"1.22 fold enrichment (6-mer frequency, TF over GST control)"
same,binding signal,[13],"1.2 fold enrichment (6-mer frequency, TF over GST control)"
same,binding signal,[14],"1.29 fold enrichment (6-mer frequency, TF over GST control)"
same,binding signal,[15],"1.3 fold enrichment (6-mer frequency, TF over GST control)"
same,binding signal,[16],"1.12 fold enrichment (6-mer frequency, TF over GST control)"
same,binding signal,[17],"1.2 fold enrichment (6-mer frequency, TF over GST control)"
same,binding signal,[18],"1.12 fold enrichment (6-mer frequency, TF over GST control)"
